Measurements taken from PubChem BioAssay (NCATS).
Results filed as inconclusive are left out. Values without a mark were called inactive. Activity calls are given as the source filed them. Calls follow the shape of the dose curve; as a rule, active = well fitted inhibition curve with a large enough effect; inconclusive = small, poorly fitted or top-dose-only effect; inactive = no such curve, though single readings can be large or run the other way.

target: Cytochrome P450 2C9 (Homo sapiens) (UniProt P11712); experiment: qHTS Assay for Inhibitors and Substrates of Cytochrome P450 2C9 (AID 883); conditions: recombinant CYP2C9, luciferin-H luminescence, 60 min; series mostly up to 57.1 µM; activity change, negative = inhibition: at the top concentration; also: nearly all actives have a fitted effect of over 60% in size
Sequence (P11712 whole entry, looked up): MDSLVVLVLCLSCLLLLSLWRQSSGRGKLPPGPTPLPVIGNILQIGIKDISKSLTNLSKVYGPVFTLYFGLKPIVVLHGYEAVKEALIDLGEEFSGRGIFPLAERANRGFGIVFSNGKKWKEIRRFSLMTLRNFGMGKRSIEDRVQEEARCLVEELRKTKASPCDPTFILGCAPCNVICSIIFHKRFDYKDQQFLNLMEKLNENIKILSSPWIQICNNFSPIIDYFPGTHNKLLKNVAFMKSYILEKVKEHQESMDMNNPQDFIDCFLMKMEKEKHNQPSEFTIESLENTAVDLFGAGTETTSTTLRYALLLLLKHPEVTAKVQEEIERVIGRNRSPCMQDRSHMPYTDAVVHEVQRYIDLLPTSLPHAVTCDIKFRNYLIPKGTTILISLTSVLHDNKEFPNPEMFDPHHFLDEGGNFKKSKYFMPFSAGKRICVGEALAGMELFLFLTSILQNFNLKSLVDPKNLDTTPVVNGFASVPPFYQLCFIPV
Protocol: NIH Molecular Libraries Screening Centers Network [MLSCN] NIH Chemical Genomics Center [NCGC] MLSCN Grant: None NCGC Assay Overview: The P450 gene superfamily is involved in the metabolism and clearance of xenobiotics. This assay used human CYP2C9 to measure the hydroxylation of deoxyluciferin (Luciferin-H; P450 Glo-Buffer) to luciferin. The luciferin is then measured by luminescence after the addition of a luciferase detection reagent. Luciferin-H concentration in the assay was equal to its Michaelis constant KM for CYP2C9. Inhibitors and some substrates limit the production of luciferin, and decrease measured luminescence.
NCGC Assay Protocol Summary: Two uL of enzyme and substrate mix (final concentrations: 10nM CYP2C9, 100uM Luciferin-H, 25mM KPO4) were dispensed into a white, solid bottom 1536-well microtiter plate. 23nL of compound was transferred by a pin tool. The plate was incubated at 37C for 10 min. Two uL of an NADPH regeneration solution (Promega supplied reagent) was dispensed and the reaction was allowed to continue for 60 min at 37C. Then the reaction was stopped by reconstituted P450 Glo-Buffer. After another 20 min of incubation the plate was read on the ViewLux (Perkin Elmer) at 60 sec exposure and 2x2 binning. This protocol was carried out with Promega-Glo reagents and further information can be found at http://www.promega.com/tbs/tb325/tb325.pdf. Data were normalized to the to AC100 inhibition (57uM sulphaphenazole). Keywords: P450, CYP2C9, Luciferase, MLSMR, MLSCN, NIH Roadmap, qHTS, NCGC
% is scaled to controls: 0 for no effect and ±100 for the full control effect; potency is read from the fitted curve at half-maximal effect.

Row | SMILES | activity change, negative = inhibition | Potency
1 | Cc1noc(C)c1-c1nccc(-n2ccnc2)n1 | 16.1% [at 2.29 µM] | –
2 | O=c1c(CCc2ccccc2)nc2cncnc2n1Cc1ccc(F)cc1 | – | 7940 nM (active)
3 | N#CCCn1c(=O)c(CCc2ccccc2)nc2cnc(Oc3cccc(Cl)c3)nc21 | – | 3160 nM (active)
4 | CN(C)c1ncc2ncc(=O)n(CCc3ccccc3)c2n1 | – | 6310 nM (active)
5 | CN1CCN(c2ncc3nc(-c4ccccc4)c(=O)n(CCc4ccccc4)c3n2)CC1 | – | 3160 nM (active)
6 | COc1ccccc1-c1cc(NCc2ccccc2)ncn1 | 35.7% [at 2.29 µM] | –
7 | CN1CCN(c2nc(-c3ccc(N(C)C)cc3)nc3ccccc23)CC1 | 9.44% [at 2.29 µM] | –
8 | CN(C)c1ccc(-c2nc(N(C)Cc3ccco3)c3ccccc3n2)cc1 | 33.8% [at 2.29 µM] | –
9 | COc1ccc(-n2c(=O)c(-c3cccs3)nc3cnc(N(C)C)nc32)cc1 | 8.5% | –
10 | O=C(c1csnn1)N1CCC2(CC1)CN(c1ccncc1)C2 | – | 2510 nM (active)
11 | CN(C)c1ncc2nc(-c3cccc(C#N)c3)c(=O)n(CCC#N)c2n1 | 32.8% | –
12 | COc1ccccc1CCn1c(=O)c(-c2cc(F)cc(F)c2)nc2cncnc21 | – | 1580 nM (active)
13 | CNc1ccnc(-c2c(C)noc2C)n1 | 41% [at 2.29 µM] | –
14 | FC(F)(F)c1ccccc1-c1nccc(N2CCNCC2)n1 | 37.4% [at 2.29 µM] | –
15 | O=c1c(-c2cccs2)nc2cncnc2n1Cc1ccccc1 | – | 1260 nM (active)
16 | COc1ccc(CNc2ncnc3ccc(-c4ccccc4OC)cc23)c(OC)c1 | – | 398 nM (active)
17 | N=C1Sc2ccccc2C2=NCCCN12 | – | 794 nM (active)
18 | O=S(=O)(c1ccccc1)N1CCC2(CCN(C(c3ccccc3)c3ccccc3)CC2)CC1 | – | 501 nM (active)
19 | CC(C)=CCc1c2c(c3occ(-c4ccc(O)c(O)c4)c(=O)c3c1O)C=CC(C)(C)O2 | – | 3160 nM (active)
20 | CN(C)c1ncc2nc(-c3cc(F)cc(F)c3)c(=O)n(CCC#N)c2n1 | 37.4% | –

Row | SMILES | activity change, negative = inhibition | Potency
21 | CCNc1ncc2ncc(=O)n(C3CC3)c2n1 | 33.5% | –
22 | c1ccc(Nc2cc(-c3ccoc3)ncn2)cc1 | -13.3% [at 2.29 µM] | –
23 | COc1ccc(C(=O)N2CCC3(CCCN(Cc4ccncc4)C3)CC2)cc1 | – | 3160 nM (active)
24 | COCCn1c(=O)c(C)nc2cnc(N3CCN(C)CC3)nc21 | 35.5% | –
25 | O=c1c(-c2ccccc2)nc2cnc(N3CCNCC3)nc2n1C1CC1 | – | 158 nM (active)
26 | COc1ccccc1CN1CC[C@@]2(CCCN(C(=O)c3c(C)noc3C)C2)C1 | 34.4% | –
27 | CC(=O)NCCNc1ncncc1-c1ccccc1C | 19.5% [at 2.29 µM] | –
28 | COc1cccc(-c2nc(NCc3ccccc3)c3ccccc3n2)c1 | – | 1260 nM (active)
29 | Cn1c(=O)c(-c2ccc(Cl)cc2)nc2cnc(N3CCOCC3)nc21 | 16.4% | –
30 | COc1ccc(CNc2ncnc3ccc(-c4ccccc4CN(C)C)cc23)c(OC)c1 | 2.97% [at 2.29 µM] | –
31 | COCCNc1cc(-c2ccccc2CN(C)C)ncn1 | 49.4% [at 2.29 µM] | –
32 | CN(C)C(=O)c1ccc(-c2nc(NC3CCNCC3)c3ccccc3n2)cc1 | 46.2% [at 2.29 µM] | –
33 | COc1ccc2[nH]cc(CCNc3ncncc3-c3ccc(N(C)C)cc3)c2c1 | – | 501 nM (active)
34 | CN(C)c1ccnc(-c2cccc(NS(C)(=O)=O)c2)n1 | 2.49% [at 2.29 µM] | –
35 | COc1ccccc1CCn1c(=O)c(-c2cccc(F)c2)nc2cncnc21 | – | 2510 nM (active)
36 | c1csc(CNc2ncncc2-c2ccc3c(c2)OCO3)c1 | – | 316 nM (active)
37 | N#Cc1cccc(-c2nc3cnc(Oc4cccc(Cl)c4)nc3n(C3CC3)c2=O)c1 | – | 3160 nM (active)
38 | O=C(c1ccncc1)N1CCC2(CC1)CN(c1ccccc1)C2 | – | 2510 nM (active)
39 | CCNc1ncc2nc(-c3cn(C)c4ccccc34)c(=O)n(-c3ccccc3)c2n1 | 36% | –
40 | CN(CCOc1ccc(C[C@H](Nc2ccccc2C(=O)c2ccccc2)C(=O)O)cc1)c1ccccn1 | – | 10000 nM (active)
